PubChem BioAssay AID1259336 (Sattelle Laboratory, UCL Respiratory, Division of Medicine, …, 2017)

Assay: C. elegans growth inhibition, whole organism, log2 fold change (AID 1259336);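 further: growth scored by imaging after five days at 20 °C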
Conditions: anthelmintic screen, stronger effect = lower value; in the data active means log2 fold change growth below about -1.8; inactive means the rest

log2 fold change growth, inactive:
O=C(NCc1nnc2n1CCCCC2)c1ccc(-c2ccc(F)cc2)o1 0.174
CCN(CC)S(=O)(=O)c1ccc(Cl)c(C(=O)Nc2ccc3nc(C)sc3c2)c1 -1.22
NC(N)=Nc1ccc(-c2ccc(-c3ccc(N=C(N)N)cc3Cl)o2)c(Cl)c1 0.171
CCc1cc(=O)n(C)c(S[C@@H](C)C(=O)Nc2ccc(F)cc2)n1 -0.417
CC(C)(CN)c1nc(-c2ccc(Cl)c(O)c2)c(-c2ccnc(N)n2)[nH]1 -0.414
Cc1cccc(Cn2ccc(NC(=O)c3ccc4c(c3)OCO4)n2)c1 -0.327
Cn1ccnc1CNCCS(=O)(=O)c1cccc(Nc2ccc(-c3cccc(F)c3)cn2)c1 0.155
O=C(Cn1ccnc1[N+](=O)[O-])NCc1ccccc1 0.415
Cc1cc(C)n(-c2ccc(NC(=O)C3CCN(Cc4cnc(C)s4)CC3)cc2)n1 0.442
COc1ccc(S(=O)(=O)Nc2ccc(CN3CCN(C(=O)c4cccc(C#N)c4)CC3)cc2)cc1 0.00585
CC1=Nc2ccc(Cl)cc2[C@H](c2ccccc2)N1CCNC(=O)CN(C)C 0.44
Cc1[nH]c2cc(F)cc(F)c2c(=O)c1-c1ccc(Oc2ccc(OC(F)(F)F)cc2)cc1 -0.247
CC1(O)CC(c2nc(-c3ccc4ccc(-c5ccccc5)nc4c3)c3c(N)nccn23)C1 (centres undefined) -0.23
NC(=O)c1cc(-c2ccsc2)ccc1OCCOc1ccccc1 0.0714
